Source: PubChem BioAssay (National Center for Advancing Translational Sciences (NCATS))
G9a inh: inhibitors of human histone lysine methyltransferase G9a | 350,000 tested, 8.8% active | Potency, µM (titrated, usually from 102 µM), for the others: top-dose activity, negative = inhibition, most hits filed as inhibitors | Q96KQ7 | G9a H3K9 monomethylation, AlphaScreen, 2 h; note: % is set by controls: 0 for no effect and ±100 for the full control effect; nearly all actives have a fitted effect of over 75% in size
Target sequence (Q96KQ7 913-1193 limits assumed): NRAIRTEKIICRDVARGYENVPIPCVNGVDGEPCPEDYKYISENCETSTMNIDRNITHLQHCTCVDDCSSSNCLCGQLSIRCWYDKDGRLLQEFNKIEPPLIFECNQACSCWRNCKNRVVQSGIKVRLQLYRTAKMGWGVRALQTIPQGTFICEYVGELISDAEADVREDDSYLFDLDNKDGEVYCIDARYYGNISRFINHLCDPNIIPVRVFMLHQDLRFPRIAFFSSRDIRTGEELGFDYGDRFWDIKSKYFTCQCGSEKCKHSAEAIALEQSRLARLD
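G9a (20 nM) preincubated 15 min RT with compounds, then 500 nM biotinylated H3K9 peptide and 20 uM SAM added; 2 h RT reaction. Monomethyl-H3K9 product detected by AlphaScreen with anti-H3K9me1 antibody, streptavidin donor and anti-rabbit IgG acceptor beads.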
Sfp inh: Sfp phosphopantetheinyl transferase inhibition; Potency, µM, without a hit: largest response in the series, negative = inhibition, most hits filed as inhibitors; 310,000 tested, 3.5% active; Q9F4F7; Biochemical Sfp PPTase activity, qHTS; AID 1490;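 note: the enzyme is Sfp with the accession as filed and its product quenches rhodamine fluorescence; 0% = enzyme reaction without inhibitor and -100% = no enzyme wells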
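Sfp 15 nM + cpd, 15 min RT; start w/ rhodamine-CoA 5 uM, BHQ-2-YbbR 12.5 uM (final); 50 mM Hepes pH 7.6, 10 mM MgCl2, 0.01% NP-40, 0.01% BSA; read 525/598 nm at 0 and 30 min.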
BAZ2B inh: inhibitors of human BAZ2B bromodomain; AlphaScreen BAZ2B-H3K14Ac peptide displacement; Potency, µM (doses to about 114 µM), for the others: at the highest dose activity change, negative = inhibition, actives largely listed as inhibitors; 360,000 tested, 4.4% active; note: % is set by controls: 0 for no effect and ±100 for the full control effect; nearly all actives have a fitted effect of over 60% in size
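AlphaScreen displacement: compounds (up to 110uM) incubated 30 min at room temperature with a preformed 50 nM BAZ2B/50 nM biotinylated H3K14Ac peptide complex in PBS pH 7.4 with Tween-20. Donor and acceptor beads at 10 ug/mL final added, 20 min light-protected before reading.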
PLK1 PBD inh: inhibitors of human PLK1 polo-box domain binding; Potency, µM, for the others: max response, negative = inhibition, usual class: inhibitors; 360,000 tested, 2.8% active; AID 720504; Plk1 PBD binding of FITC phosphopeptide, fluorescence polarization; P53350; note: series mostly up to about 57 µM; % is set by controls: 0 for no effect and ±100 for the full control effect; nearly all actives have a fitted effect of over 65% in size
HP1b chromo inh: inhibitors of HP1-beta chromodomain binding to methylated histone tails; Potency, µM (titrated, usually from 114 µM), without a hit: top-dose activity change, negative = inhibition, most hits filed as inhibitors; AlphaScreen HP1-beta / biotin-H3K9me3 peptide binding; P83916; 390,000 tested, 0.56% active; note: nearly all actives have a fitted effect of over 70% in size
Target sequence (P83916 whole entry, looked up): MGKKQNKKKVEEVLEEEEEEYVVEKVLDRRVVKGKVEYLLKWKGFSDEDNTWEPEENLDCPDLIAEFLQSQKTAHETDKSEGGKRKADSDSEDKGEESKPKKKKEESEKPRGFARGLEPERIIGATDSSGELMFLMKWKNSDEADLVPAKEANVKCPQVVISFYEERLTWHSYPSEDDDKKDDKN
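AlphaScreen: HP1-beta (50 nM) preformed 30 min with biotin-H3(1-18)K9me3 peptide (50 nM) in PBS pH 7.4, 0.01% Tween-20. Compound added for 30 min at RT, then streptavidin donor/nickel chelate acceptor beads (10 ug/mL) for 30 min.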
JMJD2A Tudor inh: inhibitors of human JMJD2A Tudor domain. 390,000 tested, 4.4% active. Potency, µM (series often up to 114 µM), inactives show at the top dose activity change, negative = inhibition, usual class: inhibitors. AlphaScreen JMJD2A-Tudor / H3K4me3 peptide binding. O75164; note: % is set by controls: 0 for no effect and ±100 for the full control effect; nearly all actives have a fitted effect of over 50% in size
Numbers without * were called inactive; ? = inconclusive; nt = no result shown; ! = a repeat was not active; [ ] = remark or other dose. This is a sample that favours compounds with a hit; in the whole collection about 12% have one here. Calls come from the whole dose curve; as a rule, active = well fitted curve in the direction sought with a large enough effect; inconclusive = small, poorly fitted or top-dose-only effect, or another doubt; inactive = no such curve, though single readings can be large; an effect the other way counts as inactive or inconclusive. Potency is the fitted concentration of half-maximal effect.

SMILES	G9a inh	Sfp inh	BAZ2B inh	PLK1 PBD inh	HP1b chromo inh	JMJD2A Tudor inh
N=C(N)SCc1nc2ccccc2c(=O)n1-c1ccccc1	45µM*	50µM*	-28%	8.4µM*!	-20%	?
Cc1cc(C)n(NC(=S)NC2CCCC2)c(=O)c1C#N	-2%	-3%	-14%	-11%	33%	11µM*
CCn1c(/C=C/Nc2ccccc2)[n+](CC)c2ccc(Cl)cc21	45µM*	4%	3%	-7%	7%	-23%
COc1cc(NC2c3ncccc3C(=O)N2Cc2ccco2)cc(OC)c1OC (centres undefined)	35µM*	-30%	-8%	?	20%	-20%
Cc1cc2oc3c(c(=O)c2cc1C)C(c1ccc(F)cc1)N(CCCN1CCOCC1)C3=O (centres undefined)	?	-8%	4%	-15%	25%	-16%
CCN1C(=NCCOC)N[C@@H](c2ccccc2)[C@H](C(=O)OC)[C@H]1C	-11%[12.7 µM]	3%	50µM*	-15%	16%	-17%
CC(C)C/C(O)=C/c1nc2cc(Cl)ccc2oc1=O	35µM*	56µM*	?	-7%	16%	?
COc1ccc(NC(=S)NCCCN2CCCC2)cc1Cl	18µM*	20µM*	?	19µM*	2%	-3%
CCCCn1c(=O)[nH]c(=O)c2c1nc(-c1ccc(-c3ccccc3Br)o1)n2CCOC	16µM*	40µM*	-7%	-23%	5%	-30%
Cc1nnc(N/N=C/c2ccccc2O)n1N	-6%	18%	40µM*	0%	38%	?
Cc1ccc(F)cc1NC(=O)COC(=O)c1ccc2ncsc2c1	-17%[12.7 µM]	nt	?	-17%	18%	?
CCOC(=O)C1=C(CSc2nc(-c3ccncc3)ccc2C#N)OC(N)=C(C#N)C1c1cccnc1 (centres undefined)	35µM*	79µM*	8%	-8%	36%	-14%
Cc1ccc2nc(N3CCN(C(=O)C4COc5ccccc5O4)CC3)sc2c1 (centres undefined)	5%[59 µM]	nt	-13%	nt	-14%	-22%
Cc1cccc(N2C(S)=C(C#N)C(=O)NC23CCCCC3)c1	?	79µM*	?	4%	35%	-18%
O=S(=O)(c1ccccc1)N1CCN(c2nc(-c3cccnc3)nc3ccccc23)CC1	3%[0.501 µM]	nt	50µM*	0%	24%	-22%
Cn1sc2ccccc2c1=O	nt	nt	nt	4.7µM*	nt	nt
COc1ccc(NC(=O)/C(C#N)=C\C=C\c2ccco2)cc1	?	-26%	?	-6%	?	?
O=C(CN1CCOCC1)Nc1ccc(Oc2ccc(NC(=O)CN3CCOCC3)cc2)cc1	11µM*	13%	-3%	-3%	24%	-4%
Clc1ccc(OCCN2CCOCC2)cc1	12%	9%	-12%	-1%	14%	-17%
O=C(CCS(=O)(=O)c1ccccc1)NCCS(=O)(=O)c1ccccc1	18%	8%	-16%	-9%	24%	-20%
CC(C)CC(=O)Nc1ccc(C(=O)NNC(=S)NC(=O)C2CCCCC2)cc1	?	10%	10%	-6%	18%	89µM*
Cc1cc(-c2cccs2)c(C#N)c(=S)[nH]1	1.6µM*	20µM*	-20%	?	20%	7.9µM*
O=C(COC(=O)c1cccs1)NCCc1ccc(F)cc1	-44%	nt	1%	3%	22%	15%
CC(C)Cn1nc(NC(=O)c2cccc(Cl)c2)c2cc3ccccc3nc21	40%[59 µM]	nt	17%	nt	60%	26%
CC(=O)N1CC=CC1(C)C(=O)O (centres undefined)	50µM*	26%	-4%	-10%	28%	-11%
SMILES	G9a inh	Sfp inh	BAZ2B inh	PLK1 PBD inh	HP1b chromo inh	JMJD2A Tudor inh
Cc1cc(C)nc(SCc2csc(N)n2)n1	50µM*	35µM*	-21%	-19%	35%	4%
Cc1ccc(Sc2ccc(/C=N/O)cc2[N+](=O)[O-])cc1	?	-12%	?	0%	-45%	45µM*
COC(=O)c1ccc(N2CCN(CC(=O)c3ccc(C)cc3)CC2)c([N+](=O)[O-])c1	nt	nt	nt	-14%	30%	-32%
Cc1ccc2c(c1)c(C)c(C)n2CC(O)CN1CCOCC1 (centres undefined)	-22%[59 µM]	1%	1%	-22%	10%	79µM*
O=C(Cn1nnc2ccccc2c1=O)N[C@@H](Cc1c[nH]c2ccccc12)C(=O)O	-13%[59 µM]	10%	-1%	-1%	15%	-15%
Clc1ccc(-c2nc3n(n2)Cc2ccccc2-3)cc1	?	1%	5%	-10%	120%	?
COc1ccc(NC(=S)NCCN2CCC(C)CC2)cc1Cl	11µM*	2.5µM*	-6%	11µM*	-17%	-27%
COc1cccc(-n2c(SCc3cc(=O)oc4cc(O)c(O)cc34)nc3ccccc3c2=O)c1	?	-16%	35µM*	?	?	40µM*
CCOc1ccccc1N(C)C(=O)c1sc2nc3n(c(=O)c2c1C)CCCC3	?	nt	50µM*	nt	97%	-21%
COc1ccc(C(CNS(=O)(=O)c2ccccc2)N2CCN(C)CC2)cc1 (centres undefined)	-50%	nt	-6%	-1%	28%	-8%
CCOC(=O)c1ccc(NC(=O)c2cnn(-c3ccc(C)cc3C)c2C2CCN(C(=O)OC(C)(C)C)CC2)cc1	-27%[59 µM]	nt	0%[57.1 µM]	nt	21%	-23%
Cc1ccc(S(=O)(=O)N2CCC(C(=O)NCCN3CCOCC3)CC2)cc1	nt	nt	nt	1%	nt	nt
COC(=O)c1cc(S(=O)(=O)N2CCN(c3cccc(C)c3C)CC2)c[nH]1	-10%	2%	?	-13%	2%	?
O=C(CSc1nc2c(sc3ccccc32)c(=O)n1CCO)NCC1CCCO1 (centres undefined)	-37%[12.7 µM]	7%	6%	-9%	56%	1%
S=C(NCc1ccco1)Nc1cc(-c2ccccc2)[nH]n1	-151%[59 µM]	1%	40µM*	-16%	?	?
COc1ccc(S(=O)(=O)N2CCN(C(=O)C3CC(=O)N(c4ccccc4F)C3)CC2)cc1OC (centres undefined)	nt	nt	nt	-4%	26%	-15%
CC(=O)Nc1ccc(C2NC(C(=O)O)CCC2C)cc1 (centres undefined)	nt	29%	nt	nt	nt	nt
